Measured values published in PubChem BioAssay (EPA / NIEHS).
Values joined by “and” are separate entries in the source; they are usually repeats but may differ in a detail not shown here. Equal values may be shown once. Results filed as inconclusive are left out. Some compounds were tested as several samples or in several runs, with calls that do not always agree. Active and inactive are the calls of the source. Rule for the calls, unless noted: active = hit-call score of the fitted dose curve at least 0.9, where 1 is the maximum; inactive = score below 0.9.

Legend:
[1] = read-out: Interleukin-8 (IL8), CXCL8 (gene 3576); test: BSK_3C_IL8: BioMAP Diversity Plus: 3C Assay for Interleukin-8 (IL8) Biomarker Activity (AID 2283020); settings: primary human endothelial cells (HUVEC); actives raise or lower the signal
Summary of the method: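 Endothelial primary cells of human umbilical vein origin are dosed with chemical; after 24 h the IL-8 biomarker is measured by ELISA, and concentration–response is fitted in both directions versus DMSO.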

[2] = read-out: Monokine induced gamma interferon (MIG), CXCL9 (gene 4283); test: BSK_3C_MIG: BioMAP Diversity Plus: 3C Assay for Monokine induced gamma interferon (MIG) Biomarker Activity (AID 2283021); settings: primary human endothelial cells (HUVEC); actives raise or lower the signal;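 for AC50: MIG protein level measured by immunoassay in the treated endothelial cultures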
Summary of the method: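 Endothelial primary cells (human umbilical vein) are dosed with test chemical in the 3C system. MIG levels are measured by ELISA at 24 h and fitted in both directions relative to DMSO.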

[3] = BSK_3C_SRB: Viability Assessment in the BioMAP Diversity Plus: 3C Assay (AID 2283023); settings: primary human endothelial cells (HUVEC);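 note: fitted both ways against DMSO so a hit may be signal rise or drop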
Summary of the method: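 Primary human umbilical vein endothelial cells in the 3C system were read 24 h after compound dosing. Total protein was stained with 0.1% sulforhodamine B after 10% TCA fixation and read at 560 nm, with bidirectional fitting against DMSO as baseline.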

[4] = read-out: Matrix Metallopeptidase 1 (MMP1), MMP1 (gene 4312); test: BSK_BE3C_MMP1: BioMAP Diversity Plus: BE3C Assay for Matrix Metallopeptidase 1 (MMP1) Biomarker Activity (AID 2283024); settings: primary human bronchial epithelial cells; actives raise or lower the signal
Summary of the method: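 MMP1 signal, measured by ELISA after a 24 h chemical exposure of human primary bronchial epithelial cells, is analysed with bidirectional fitting using DMSO as negative control.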

[5] = BSK_3C_Vis: BioMAP Diversity Plus: 3C Assay for Morphology Visualization (AID 2283025); settings: primary human endothelial cells (HUVEC);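 note: fitted both ways so gain or loss versus DMSO counts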
Summary of the method: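 Morphology read by light microscopy serves as a background control for the multiplexed 3C assay in human umbilical vein endothelial cells, taken 24 h after dosing, with DMSO as the negative control and bidirectional curve fitting.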

[6] = read-out: Pselectin, SELP (gene 6403); test: BSK_4H_Pselectin: BioMAP Diversity Plus: 4H Assay for Pselectin Biomarker Activity (AID 2283026); settings: primary human endothelial cells (HUVEC); actives raise or lower the signal
Summary of the method: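 Endothelial primary cells (human umbilical vein) are dosed, incubated 24 h, and assayed for surface P-selectin by ELISA; responses in either direction are fitted relative to the DMSO negative control.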

[7] = BSK_4H_SRB: Viability Assessment in the BioMAP Diversity Plus: 4H Assay (AID 2283027); settings: primary human endothelial cells (HUVEC);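 note: cells exposed to compound for 24 h before staining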;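 for AC50: curves fitted both ways versus DMSO so AC50 may be loss or gain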
Summary of the method: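 Cytotoxicity readout: sulforhodamine B (0.1%) staining of total protein after 10% TCA fixation, measured at 560 nm in human umbilical vein endothelium at 24 h. DMSO set the baseline; fitting was bidirectional.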

[8] = BSK_BE3C_SRB: Viability Assessment in the BioMAP Diversity Plus: BE3C Assay (AID 2283028); settings: primary human bronchial epithelial cells;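 for AC50: fitted both ways so AC50 may mark signal gain or loss versus DMSO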
Summary of the method: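 Human primary bronchial epithelial cells were exposed to test chemicals for 24 h. Total protein in parallel cultures was then measured by staining with 0.1% sulforhodamine B after 10% TCA fixation, with absorbance read at 560 nm. Activity was fitted bidirectionally against DMSO.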

[9] = read-out: Thrombomodulin, THBD (gene 7056); test: BSK_3C_Thrombomodulin: BioMAP Diversity Plus: 3C Assay for Thrombomodulin Biomarker Activity (AID 2283029); settings: primary human endothelial cells (HUVEC); actives raise or lower the signal
Summary of the method: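 Endothelial cells from umbilical vein are dosed with test chemical and incubated 24 h. Thrombomodulin is then quantified by ELISA, with DMSO serving as negative control and activity baseline.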

[10] = read-out: Urokinase-type plasminogen activator receptor (uPAR), PLAUR (gene 5329); test: BSK_4H_uPAR: BioMAP Diversity Plus: 4H Assay for Urokinase-type plasminogen activator receptor (uPAR) Biomarker Activity (AID 2283030); settings: primary human endothelial cells (HUVEC); actives raise or lower the signal
Summary of the method: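 Primary human umbilical vein endothelial cells were exposed to chemical for 24 h before cell-surface uPAR was quantified by ELISA. Activity was fitted bidirectionally against the DMSO negative control baseline.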

[11] = read-out: Vascular endothelial growth factor receptor 2 (Homo sapiens) (UniProt P35968); test: BSK_4H_VEGFRII: BioMAP Diversity Plus: 4H Assay for Vascular endothelial growth factor receptor 2 (VEGFR2) Biomarker Activity (AID 2283031); settings: primary human endothelial cells (HUVEC); actives raise or lower the signal;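 for AC50: cell-surface VEGFR2 protein level quantified by ELISA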
Summary of the method: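 Primary human umbilical vein endothelial cells in the BioMAP 4H system were dosed with test chemical, and 24 h later VEGFRII was measured by ELISA. Activity was fitted bidirectionally against DMSO as negative control and baseline.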

[12] = read-out: Human Leukocyte Antigen - DR isotype (HLADR), HLA-DRA (gene 3122); test: BSK_BE3C_HLADR: BioMAP Diversity Plus: BE3C Assay for Human Leukocyte Antigen - DR isotype (HLADR) Biomarker Activity (AID 2283032); settings: primary human bronchial epithelial cells; actives raise or lower the signal
Summary of the method: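 Chemicals are dosed onto BE3C bronchial epithelial cultures of human origin and left 24 h. HLA-DR is then measured by ELISA, and the endpoint is fitted in both directions using DMSO as the activity baseline.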

[13] = read-out: Monokine induced gamma interferon (MIG), CXCL9 (gene 4283); test: BSK_BE3C_MIG: BioMAP Diversity Plus: BE3C Assay for Monokine induced gamma interferon (MIG) Biomarker Activity (AID 2283035); settings: primary human bronchial epithelial cells; actives raise or lower the signal
Summary of the method: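 hu bronchial epithelial 1° cells, 24 h cpd; MIG by ELISA; bidirectional fit, DMSO = baseline.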

[14] = read-out: Transforming growth factor beta 1 (TGFb1), TGFB1 (gene 7040); test: BSK_BE3C_TGFb1: BioMAP Diversity Plus: BE3C Assay for Transforming growth factor beta 1 (TGFb1) Biomarker Activity (AID 2283036;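 note: TGF-b1 protein level measured by ELISA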); settings: primary human bronchial epithelial cells; actives raise or lower the signal
Summary of the method: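 Bronchial epithelial primary cells are treated with test chemical, then TGF-b1 is quantified by ELISA after 24 hours. Values derive from bidirectional fitting against DMSO, with cytotoxicity checked by SRB staining in parallel cultures.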

[15] = read-out: Plasminogen activator inhibitor-1 (PAI1), SERPINE1 (gene 5054); test: BSK_BE3C_PAI1: BioMAP Diversity Plus: BE3C Assay for Plasminogen activator inhibitor-1 (PAI1) Biomarker Activity (AID 2283037); settings: primary human bronchial epithelial cells; actives raise or lower the signal
Summary of the method: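 Values derive from bidirectional fitting against DMSO baseline of PAI-1 levels, measured by ELISA in human bronchial epithelial cells 24 h after compound addition.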

[16] = read-out: urokinase plasminogen activator (uPA), PLAU (gene 5328); test: BSK_BE3C_uPA: BioMAP Diversity Plus: BE3C Assay for urokinase plasminogen activator (uPA) Biomarker Activity (AID 2283038); settings: primary human bronchial epithelial cells; actives raise or lower the signal
Summary of the method: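 Human primary bronchial epithelial cells were exposed to chemical for 24 h, then uPA levels were measured by ELISA. Responses were fitted bidirectionally against DMSO as negative control and baseline. Parallel SRB staining of total protein gauged overt cytotoxicity.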

[17] = read-out: Urokinase-type plasminogen activator receptor (uPAR), PLAUR (gene 5329); test: BSK_BE3C_uPAR: BioMAP Diversity Plus: BE3C Assay for Urokinase-type plasminogen activator receptor (uPAR) Biomarker Activity (AID 2283039); settings: primary human bronchial epithelial cells; actives raise or lower the signal
Summary of the method: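 Steps: dose human primary bronchial epithelial cells, incubate 24 h, measure uPAR by ELISA, then fit gain- or loss-of-signal response bidirectionally relative to DMSO.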

[18] = biological target: human Vitamin D Receptor (VDR), VDR (gene 7421) (UniProt P11473); test: ATG_VDR_TRANS: Attagene TRANS-FACTORIAL HepG2 Assay for human Vitamin D Receptor (VDR) (AID 2283022; active = hit-call score of the fitted dose curve at least 0.9, where 1 is the maximum)
Summary of the method: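 HepG2 cells were transiently transfected with multiple GAL4-UAS reporter units, so signal reflects exogenous chimeric receptor-Gal4 activity. After 24 h compound exposure, reporter mRNA was measured by RT-PCR, fluorescent labelling and capillary electrophoresis, fitted for gain of signal versus DMSO.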

[19] = read-out: Interferon-gamma inducible Protein 10 (IP10), CXCL10 (gene 3627); test: BSK_BE3C_IP10: BioMAP Diversity Plus: BE3C Assay for Interferon-gamma inducible Protein 10 (IP10) Biomarker Activity (AID 2283034); settings: primary human bronchial epithelial cells; actives raise or lower the signal
Summary of the method: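 IP-10 quantified by ELISA serves as the endpoint. Cells: primary human bronchial epithelium, read 24 h after compound addition. Activity is derived by bidirectional fitting with DMSO as negative control.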

[20] = read-out: Vascular cell adhesion molecule 1 (VCAM1), VCAM1 (gene 7412); test: BSK_4H_VCAM1: BioMAP Diversity Plus: 4H Assay for Vascular cell adhesion molecule 1 (VCAM1) Biomarker Activity (AID 2283033); settings: primary human endothelial cells (HUVEC); actives raise or lower the signal;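 note: cell-surface VCAM-1 protein measured by ELISA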
Summary of the method: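 Chemicals are added to primary human umbilical vein endothelial cells. After 24 h, VCAM-1 levels are measured by ELISA. Values come from bidirectional fitting referenced to DMSO.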

Measured: AC50

Chain of human Vitamin D Receptor (VDR), VDR (gene 7421) (P11473 whole entry, looked up, the tested form may be a part): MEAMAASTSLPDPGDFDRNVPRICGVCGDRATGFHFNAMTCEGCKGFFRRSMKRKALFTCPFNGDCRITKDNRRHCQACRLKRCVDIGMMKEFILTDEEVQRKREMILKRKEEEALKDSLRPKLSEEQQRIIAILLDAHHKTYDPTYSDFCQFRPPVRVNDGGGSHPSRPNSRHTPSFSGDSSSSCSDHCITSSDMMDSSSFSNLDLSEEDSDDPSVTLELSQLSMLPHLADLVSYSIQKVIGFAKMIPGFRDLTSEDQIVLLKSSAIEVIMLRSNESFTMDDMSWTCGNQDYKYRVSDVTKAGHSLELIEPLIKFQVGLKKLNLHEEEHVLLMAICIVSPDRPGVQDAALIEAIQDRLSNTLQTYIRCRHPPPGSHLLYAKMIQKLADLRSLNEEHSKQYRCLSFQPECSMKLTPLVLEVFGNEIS

CCOC(=O)C1=NN(c2ccc(Cl)cc2Cl)C(C)(C(=O)OCC)C1 (stereo not given)
active: [3] 20 µM | [5] 37.5 µM | [7] 12.4 µM
not listed: [18] | [19] | [20]
inactive: all other assays above

CCN1CN(CC)CN(CC)C1
active: [4] 112 nM
not listed: [18] | [19] | [20]
inactive: all other assays above

Nc1ccc(C(=O)O)cc1
not listed: [18] | [19] | [20]
inactive: all other assays above

CC(=O)OC1CCCCC1
inactive: [18]

O=C(Oc1ccccc1)c1ccccc1C(=O)Oc1ccccc1
active: [3] 20 µM
not listed: [18] | [19] | [20]
inactive: all other assays above

CN1CCN(C)CC1
inactive: [18]

CCCC(C)C(=O)OCC (stereo not given)
not listed: [5] | [14] | [18] | [19] | [20]
inactive: all other assays above

CC1=CC=C(C(C)C)CC1
not listed: [18] | [19] | [20]
inactive: all other assays above

CC1=CC(C)C(C=O)CC1 (stereo not given)
inactive: [18]

COc1ccc(C(=O)c2ccccc2)c(O)c1
active: [3] 4.55 µM
not listed: [18] | [19] | [20]
inactive: all other assays above

C=CCCCCCCCCC=O
not listed: [18] | [19] | [20]
inactive: all other assays above

O=C1CCCCCCCCCCCN1
not listed: [18] | [19] | [20]
inactive: all other assays above

CC(C)c1cccc(C(C)C)c1N
active: [5] 37.5 µM | [7] 33.5 µM
not listed: [18] | [20]
inactive: all other assays above

O=C(Cl)c1c(Cl)c(Cl)c(C(=O)Cl)c(Cl)c1Cl
not listed: [18] | [19] | [20]
inactive: all other assays above

C=CC(=O)OCCCCCCOC(=O)C=C
inactive: [4] | [8] | [9] | [14] | [15] | [16]
active: [1] 12.3 µM | [2] 20 µM | [3] 20 µM | [5] 12.9 µM | [6] 10.3 µM | [7] 20 µM | [10] 20 µM | [11] 20 µM | [12] 7.89 µM | [13] 35.7 µM | [17] 11.4 µM

c1ccc(Nc2cccc3ccccc23)cc1
active: [1] 27.6 µM and 24.6 µM | [2] 36.5 µM and 31.8 µM | [3] 31.8 µM and 34 µM | [4] 8.87 µM and 4.89 µM | [6] 35.2 µM and 33 µM | [7] 33.3 µM and 35.6 µM | [8] 27.4 µM and 28.4 µM | [10] 35.4 µM and 35.1 µM | [11] 33.2 µM and 32.2 µM | [12] 28 µM and 30.7 µM | [15] 12.7 µM and 20.4 µM | [17] 35.2 µM
inactive: [9] | [13] | [16] | [17]

CC=C(C)C=CC=C(C)C
active: [9] 3.97 µM | [12] 15.9 µM | [16] 0.0546 µM
not listed: [18] | [20]
inactive: all other assays above

Oc1c(Cl)cc(Cl)c(Cl)c1Cl
active: [1] 20 µM | [3] 20 µM | [4] 4310 nM | [5] 16.6 µM | [6] 31.5 µM | [7] 24.5 µM | [10] 20 µM | [12] 6.25 µM | [19] 20 µM | [15] 7.51 µM | [16] 6.07 µM | [17] 20 µM
inactive: [2] | [8] | [9] | [11] | [13] | [14]

C=CC(=O)NC(C)(C)C
not listed: [18] | [19] | [20]
inactive: all other assays above

Nc1nc(N)nc(-c2ccccc2)n1
not listed: [5] | [14] | [18] | [19]
inactive: all other assays above

O=C(O)C1CCC(C(=O)O)CC1 (stereo not given)
inactive: [18]

C=C(C)C(=O)OCCCCCCCCCCCC
not listed: [18] | [19] | [20]
inactive: all other assays above

CCCCCCCCCCCCC
inactive: [18]
